In the library only some 27% were active in any assay of this set; here they are far more common.
CYP2C9 inhib: blockers of cytochrome P450 2C9 activity – biochemical, luminescence, ADME assay, primary screen; CYP2C9 Supersomes, luciferin-H conversion; AID 777, 2007; inhibition, % at 5 µM; hit rate 20% among 96,000;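 active = blocking of liver enzyme CYP2C9 beyond about 50% at 5 µM, limit read from the data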
CYP2C19 inh: blockers of cytochrome P450 2C19 activity – biochemical, luminescence, ADME assay, primary screen | CYP2C19 Supersomes, luciferin-H EGE luminescence, 30 min | inhibition, % at 5 µM | hit rate 21% among 96,000 | AID 778, 2007;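 active = CYP2C19 inhibition above a set limit at 5 µM in the primary screen, cut at about 50% in these data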;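 note: plate controls were negative control wells for no effect and 2.5 mM tranylcypromine positive control for full effect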
PTK2B oligo ant: antagonists of Pyk2 self-association, primary screen, Q293 cells, FERM NanoBiT luminescence, HTS; Protein-tyrosine kinase 2-beta (Homo sapiens), Q14289; active compounds read low; AID 1347419, 2020; z-score (the deposit names both 25 µM and 10 µM); hit rate 0.83% among 99,000;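 active = Z-score of -3 or lower, scaled per plate to the spread of control and sample wells; inactive = z-score above -3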;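 note: negative z-score means lost luminescence so less FERM oligomerization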
CYP2C9 activ: human CYP2C9 activators, primary screen, biochemical, luminescence; recombinant CYP2C9, luciferin-H conversion; active compounds read high; factor 1 = untreated enzyme, 0 = blocked; activation factor at 5 µM; hit rate 1.4% among 96,000; AID 1024, 2008;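 active = activation factor of 2 or more for CYP2C9 at a 5 µM dose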;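 note: 0 = sulfaphenazole-blocked wells and 1 = vehicle-only wells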
CYP2C19 act: human CYP2C19 activators, primary screen, biochemical, luminescence | Cytochrome P450 2C19 (Homo sapiens), P33261 | recombinant CYP2C19, luciferin-H EGE luminescence; active compounds read high; 0 = fully inhibited enzyme, 1 = untreated enzyme | activation factor at 5 µM | 96,000 tested, under 10 active;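 active = activation factor of at least 2 at 5 µM in the primary screen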;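 note: 0 = wells with 2.5 mM tranylcypromine and 1 = vehicle-only wells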
Cav32 inh: Cav3.2 calcium influx blockers – cell-based, Fluo-4 calcium fluorescence, FDSS, MLSMR library, primary screen; Voltage-dependent T-type calcium channel subunit alpha-1H (Homo sapiens), O95180; Cav3.2-expressing cells; active compounds read low; B-score at 10 µM; hit rate 4% among 100,000; AID 449739, 2010;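 active = single-dose well whose peak fluorescence ratio is a statistical outlier from its plate by either plate-standardised score or position-corrected B-score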
* hit, by the source's call; / = no result shown.

SMILES | CYP2C9 inhib | CYP2C19 inh | PTK2B oligo ant | CYP2C9 activ | CYP2C19 act | Cav32 inh
Cn1nnc2cc(C(=O)NC3CCCCC3)ccc21 | -4 | 2 | 0.09 | 1 | 1 | 0.28
Clc1cccc(Cl)c1COn1nnc2ccccc21 | 30 | 49 | -0.73 | 0.7 | 0.5 | -2.9
CC(C)c1ccccc1OCCNS(C)(=O)=O | -16 | 51* | 0.74 | 1.2 | 0.5 | -0.15
COc1ccc(NC2c3ccccc3C(=O)N2c2ccccn2)cc1Cl (stereo not drawn) | 61* | 76* | / | 0.4 | 0.2 | -2
Cn1cccc1C(=O)NC(=O)COC(=O)c1ccccc1Sc1ccccc1C#N | -39 | 11 | -1.9 | 1.4 | 0.9 | 0.17
CS(=O)(=O)c1ccc2nc(NC(NC(=O)c3ccco3)(C(F)(F)F)C(F)(F)F)sc2c1 | 99* | 50* | 0.51 | 0 | 0.5 | /
Cc1noc(C)c1S(=O)(=O)N1CCCC(C(=O)N2CCc3ccccc3C2)C1 (stereo not drawn) | 47 | 74* | / | 0.5 | 0.3 | 2.7
COc1cccc(C(=O)NCc2ccccc2OC)c1 | -86 | 37 | 0.02 | 1.9 | 0.6 | 1
CCNc1ccc(C(=O)OCC)cc1NC(=O)c1cccc(N(C)C)c1 | 50* | 28 | -0.47 | 0.5 | 0.7 | -1.8
COC(=O)c1cc(OC)c(OC)cc1NC(=S)N1CCCC(CO)C1 (stereo not drawn) | -18 | 9 | 0.24 | 1.2 | 0.9 | -0.026
CCC(=O)Nc1ccc(N2CCN(C(=O)c3ccccc3C)CC2)cc1 | 9 | -5 | -0.06 | 0.9 | 1.1 | 0.31
CCOC(=O)C(CCCOc1cccc(CC)c1)C(=O)OCC | 13 | 11 | 0.51 | 0.9 | 0.9 | -0.74
Cc1ccc2nc(N3CCN(C=O)CC3)nc(-c3ccccc3)c2c1 | / | / | -1.3 | / | / | -1.6
CCOC(=O)c1sc(Nc2ccc(C)cc2C)nc1C | 88* | 17 | -2.8 | 0.1 | 0.8 | -3
CC(=O)c1cc(C)ccc1OC(=O)CCN1C(=O)C2C3c4ccccc4C(c4ccccc43)C2C1=O (stereo not drawn) | 6 | 23 | -0.14 | 0.9 | 0.8 | 0.52
COC(=O)c1oc2ccccc2c1-n1cccc1 | 21 | 14 | -1.8 | 0.8 | 0.9 | -0.38
Cc1cc(C)nc(NS(=O)(=O)c2ccc(NS(=O)(=O)c3ccccc3)cc2)n1 | 26 | 11 | 0.83 | 0.7 | 0.9 | -0.6
CCOC(=O)Cn1nc(C)n(-c2ccc(C(C)C)cc2)c1=O | 19 | 11 | -0.36 | 0.8 | 0.9 | 0.53
CCSc1nnc(-c2ccc(OC)cc2)o1 | 14 | 16 | 1.4 | 0.9 | 0.8 | -0.96
CCOC(=O)N1CCN(C(=O)Nc2ccccc2Cl)CC1 | -5 | 16 | 0.9 | 1 | 0.8 | 0.6
CCOC(=O)N1CCN(C(=O)c2ccc(CS(=O)(=O)c3ccccc3OC)o2)CC1 | 22 | -3 | 0.25 | 0.8 | 1 | -0.62
O=C(NCc1ccco1)c1ccccc1NS(=O)(=O)c1ccc2c(c1)OCCO2 | -61 | 56* | 0.13 | 1.6 | 0.4 | /
COC(=O)c1cc(-c2c(C)oc3cc(O)ccc3c2=O)c(C)o1 | / | / | -0.08 | / | / | 0.72
CC1=C(C(=O)OCC2CCCO2)C(c2cccc(O)c2)NC(=O)N1 (stereo not drawn) | 20 | 67* | 1.6 | 0.8 | 0.3 | 0.88
CCOc1ccc(C(=O)CN2CCN(S(=O)(=O)c3ccc(F)cc3)CC2)cc1 | 20 | 41 | 0.62 | 0.8 | 0.6 | /
SMILES | CYP2C9 inhib | CYP2C19 inh | PTK2B oligo ant | CYP2C9 activ | CYP2C19 act | Cav32 inh
COc1ccc(-c2nn(-c3ccccc3)cc2/C=N/n2cnnc2)cc1OC | 46 | 80* | 0.16 | 0.5 | 0.2 | 2
CCOC(=O)N1CCN(S(=O)(=O)c2ccc3c(c2)SCC(=O)N3)CC1 | -8 | 3 | 0.55 | 1.1 | 1 | /
Cc1nc(NC(=O)c2ccccc2)sc1-c1csc(NCc2ccccc2)n1 | 66* | 51* | -0.66 | 0.3 | 0.5 | -0.65
Cc1ccc(N/C(SCc2ccccc2C)=C(/C#N)C(=O)NCc2ccco2)cc1C | 80* | 29 | 0.28 | 0.2 | 0.7 | -5.3*
CC(C)(C)c1ccc(C(=O)N/C(=C\c2cccs2)C(=O)NCc2ccco2)cc1 | 56* | 7 | -1.6 | 0.4 | 0.9 | -3.9
CC1CCN(c2cc(N3CCC(C)CC3)c([N+](=O)[O-])cc2/C=C(\C#N)c2nn(-c3ccccc3)c(N)c2C#N)CC1 | 81* | 51* | -0.95 | 0.2 | 0.5 | -0.51
CCc1cccc(NC2c3ccccc3C(=O)N2c2cccnc2)c1 (stereo not drawn) | 53* | 97* | / | 0.5 | 0 | -0.3
CC(C)(C)NC(=O)C(c1ccncc1)N(C(=O)Cn1nnc(-c2cccs2)n1)C1CCCCC1 (stereo not drawn) | 76* | 69* | -0.43 | 0.2 | 0.3 | 0.8
Cc1ccc(N(CC(=O)Nc2ccc(S(=O)(=O)N3CCOCC3)cc2)S(C)(=O)=O)cc1C | 98* | 77* | -2.3 | 0 | 0.2 | -3.2
O=C(C1=C[C@@H](c2coc3ccccc3c2=O)C[C@@H](OCCCCO)O1)N1CCN(Cc2ccc3c(c2)OCO3)CC1 | / | / | / | / | / | 1.3
Cc1ccc(NC(=O)CSc2nc(N)c3cc4c(nc3n2)CCCC4)cc1 | / | / | 0.1 | / | / | /
CCOC(=O)c1c(C)[nH]c(C(=O)C(C)OC(=O)c2cccc(OCc3c(C)noc3C)c2)c1C (stereo not drawn) | 90* | 79* | -0.71 | 0.1 | 0.2 | -4.7*
C=CCn1c(SCC(=O)N2CCN(C(=O)c3ccco3)CC2)nc2sc(CC)cc2c1=O | 99* | 90* | -0.13 | 0 | 0.1 | 2.3
COc1ccccc1C(=O)N/C(N)=N/c1nc2ccccc2o1 | 1 | 6 | -0.65 | 1 | 0.9 | -0.17
Clc1ccccc1C(c1ccccc1)(c1ccccc1)n1ccnc1 | / | / | / | / | / | -3.2
O=C1C2C3c4ccccc4C(c4ccccc43)C2C(=O)N1c1nc(-c2ccccc2)cs1 (stereo not drawn) | 62* | 24 | -0.47 | 0.4 | 0.8 | -4.5
Cc1cc(C)cc(OCC(=O)NNC(=O)CCC(=O)NCc2ccccc2)c1 | / | / | -0.92 | / | / | -0.37
COc1ccc(OCCOC(=O)c2ccc(-n3cnnn3)cc2)cc1 | 73* | 32 | 0.85 | 0.3 | 0.7 | 0.037
CCOc1ccccc1C(=O)N1CCN(C(c2ccccc2)c2ccccc2)CC1 | 6 | 12 | 0.05 | 0.9 | 0.9 | -4.7*
CCn1c(C(O)c2ccccc2)nc2ccccc21 (stereo not drawn) | 16 | 91* | 0.22 | 0.8 | 0.1 | 0.85
CCn1c(SCC(=O)NCCOc2ccccc2)nc2ccccc2c1=O | 57* | 69* | 1.7 | 0.4 | 0.3 | -1.9
COc1ccc(CCCC(=O)O)c(C)c1 | / | / | 2.2 | / | / | 0.65
CC1(C)Cc2c(C#N)c(N)sc(=S)c2CO1 | 68* | 17 | 0.53 | 0.3 | 0.8 | /
CCCCS(=O)(=O)NC1=NCN(Cc2ccco2)CN1 | 10 | 3 | -0.32 | 0.9 | 1 | -0.13

Bioassay records (PubChem)
